Mtb betalactam – beta-lactam sensitization of Mtb H37Rv | M. tuberculosis H37Rv growth with meropenem, percent inhibition | AID 434955 | 0.27% of 330,000 active | inhibition, % at 25 µM; call rule not given here;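 further: growth measured after seven days incubation then overnight dye step; 0% = bacteria only wells and 100% = bacteria with antibiotic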
Mtb UGM inh – inhibitors of M. tuberculosis UDP-galactopyranose mutase; P9WIQ1; purified UGM, fluorescence polarization probe displacement; inhibition, % at 10 µM; 0.06% of 320,000 active; in the data active means inhibition above about 10%, passing the limit was not always enough
FadD28 binding – inhibitors of Mycobacterium tuberculosis FadD28 bisubstrate binding | FadD28 bisubstrate probe binding, fluorescence polarization | inhibition, % at 12.5 µM | 0.22% of 360,000 active; in the data active means inhibition above about 8.5%, passing the limit was not always enough
Rv3671c protease – inhibitors of M. tuberculosis serine protease Rv3671c; AID 2606; inhibition, % at 5.96 µM; 0.048% of 320,000 active; in the data active means inhibition above about 38%;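 further: extracellular domain of Rv3671c used as enzyme; 0% = enzyme with DMSO and 100% = no enzyme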
Target sequence (P9WHR9 whole entry, looked up, the tested form may be a part): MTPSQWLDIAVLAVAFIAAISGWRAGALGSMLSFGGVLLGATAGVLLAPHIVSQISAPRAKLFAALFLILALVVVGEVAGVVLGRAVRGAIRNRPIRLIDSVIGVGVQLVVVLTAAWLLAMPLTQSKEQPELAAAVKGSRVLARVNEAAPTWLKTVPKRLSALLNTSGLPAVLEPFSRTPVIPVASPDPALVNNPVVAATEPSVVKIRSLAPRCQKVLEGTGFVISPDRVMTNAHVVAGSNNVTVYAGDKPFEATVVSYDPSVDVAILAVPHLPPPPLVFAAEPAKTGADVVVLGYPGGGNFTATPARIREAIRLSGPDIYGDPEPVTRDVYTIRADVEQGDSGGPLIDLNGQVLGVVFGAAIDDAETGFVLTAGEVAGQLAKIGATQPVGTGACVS
Mtb FBA inh – inhibitors of M. tuberculosis fructose-bisphosphate aldolase; purified M. tuberculosis FBA, fluorescence read-out; 2.3% of 360,000 active; inhibition, % at 1 µM; AID 588726;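 further: 0% = vehicle and 100% = reference inhibitor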
GDH-TPI counter-1 – counter-screen for M. tuberculosis FBA inhibitors: GDH-TPI coupled enzymes; 1.2% of 360,000 active; inhibition, % at 4.8 µM; GDH-TPI coupled enzyme counterscreen, NADH absorbance; in the data active means inhibition above about 30%;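 further: 0% = DMSO wells and 100% = wells lacking the enzyme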
Mtb FBA confirm – Mtb FBA inhibition, confirmed; inhibition, % at 1 µM; purified M. tuberculosis FBA, fluorescence read-out; 78% of 5,600 active; shares compounds with Mtb FBA inh;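 further: 0% = vehicle wells and 100% = reference inhibitor wells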
GDH-TPI counter-2 – GDH-TPI inhibition counter-screen for FBA inhibitors | GDH-TPI coupled enzyme counterscreen, fluorescence | shares compounds with Mtb FBA inh | 81% of 5,600 active | inhibition, % at 1 µM; in the data active means inhibition above about 10%
Numbers without * were called inactive; ? = inconclusive; · = not tested or not shown; + = active, no number. Rows were chosen to be rich in hits. Some 3.7% of all compounds tested hit in one or more screens of this group. Unless noted, no stated cut-off is given here; in the data, active means inhibition above about 27%; inactive means the rest.

SMILES	Mtb betalactam	Mtb UGM inh	FadD28 binding	Rv3671c protease	Mtb FBA inh	GDH-TPI counter-1	Mtb FBA confirm	GDH-TPI counter-2
O=C(CN(c1ccccn1)S(=O)(=O)c1ccc(F)cc1)Nc1ccc(F)cc1F	6	3	-3	3	35*	6	117*	90*
CC12C=CC(=O)C=C1CCC1C2C(O)CC2(C)C1CCC2(O)C(=O)CO (stereo unspecified)	·	·	0	·	-1	2	·	·
CCCOc1ccc(-c2cc(C(=O)NCC3CCCO3)c3ccccc3n2)cc1 (stereo unspecified)	89	-4	0	-6	28*	14	177*	154*
N#C/C(=C\C1=C(N2CCOCC2)C(=C\c2ccc(Cl)cc2)/CC1)C(=O)Nc1ccccc1F	11	0	0	-50	-2	14	·	·
Cc1ccc2c(COC(=O)c3ccc(C)c(C)c3)cc(=O)oc2c1	-14	1	0	5	2	2	·	·
Cc1ccc2nc3c(cc(C(N)=S)c(=N)n3CCCOC(C)C)c(=O)n2c1	?	0	-4	8	48*	4	84*	66*
Cc1ccc(CNC(=O)[C@H]2O[C@@H](n3cnc4c(N)ncnc43)[C@H](O)[C@@H]2O)o1	·	·	-2	·	0	·	·	·
CC(=O)N(c1ccccc1)c1ccccc1[N+](=O)[O-]	·	·	-4	·	-3	-7	·	·
COc1ccc(-c2cc(C(F)(F)F)n3ncc(C(=O)NCc4ccco4)c3n2)cc1	28	2	0	-1	30*	24	165*	145*
CCN(CC)C(=O)[C@H]1C[C@H](CC(=O)NCc2ccc(OC)c(OC)c2)C(=O)N2CCc3c([nH]c4cc(-c5ccco5)ccc34)[C@]12C	·	·	-2	·	46*	16	144*	105*
CCOc1c2ccc(C(=O)NCC34CC5CC(CC(C5)C3)C4)cc2nn1CC	-5	-1	1	-9	39*	8	1	6
CCOc1ccc(NS(=O)(=O)c2ccc3[nH]c(=O)c(=O)[nH]c3c2)cc1	-7	-2	-4	-11	-3	4	·	·
Cc1nccc(-c2ccc3c(c2)OCO3)n1	4	1	1	-10	29*	9	68*	48*
N#Cc1nc(-c2ccco2)oc1NCCCN1CCOCC1	-7	0	0	-3	56*	19	+	+
COc1cccc(C(=O)Nc2c3c(nn2-c2ccc(Cl)cc2)CS(=O)(=O)C3)c1OC	7	2	-3	-5	0	0	·	·
OC1CCC(Nc2ccn3nc(-c4cccc(OCc5ccccc5)c4)cc3n2)CC1 (stereo unspecified)	·	·	-6	·	29*	8	54*	39*
Fc1ccc(-c2cnc(-c3cccs3)o2)cc1	4	0	1	-1	61*	12	81*	71*
N#Cc1ccc2c(c1)nnn2-c1ccccc1	-8	-2	0	-14	4	-3	·	·
O=C(NN1C(=O)c2ccccc2NC1c1ccccn1)c1ccc(Br)cc1 (stereo unspecified)	-11	-1	-2	-2	-2	2	·	·
O=C(OCC(=O)N(CCc1ccccc1)Cc1ccccc1)c1ccccc1O	91	3	-2	-4	8	7	·	·
CCC(C)c1ccccc1N1CC(C(=O)Nc2ccc(S(=O)(=O)N3CCOCC3)cc2)CC1=O (stereo unspecified)	-10	0	-2	0	7	5	·	·
C=CCNC(=O)c1ccc2nc(-c3ccccc3)c(-c3ccccc3)nc2c1	11	2	-5	-4	32*	10	+	175*
Cn1c(N)nc2nc(CCc3ccccc3)c(=O)[nH]c2c1=O	8	3	-2	-3	60*	4	8	2
CSC1=NC(NCCCO)c2c(sc3c2CC(C)(C)OC3)N1 (stereo unspecified)	-11	-2	-2	-16	28*	12	107*	92*
CC(C)C(=O)Nc1ccc(C(=O)NNC(=S)NC(=O)c2ccccc2[N+](=O)[O-])cc1	-3	0	-1	4	0	9	·	·
SMILES	Mtb betalactam	Mtb UGM inh	FadD28 binding	Rv3671c protease	Mtb FBA inh	GDH-TPI counter-1	Mtb FBA confirm	GDH-TPI counter-2
OC(c1ccccc1)c1ncc(-c2ccccc2F)[nH]1 (stereo unspecified)	·	·	-2	·	-1	3	·	·
CNc1cc(-c2cccc(OC)c2F)nc2ccnn12	·	·	-2	·	109*	7	90*	62*
Cc1ccc(N=Cc2ccc(N(C)C)cc2)cc1C	2	2	-3	-1	-1	23	·	·
OCCNc1c2ccccc2nc2c(F)c(F)c(F)c(F)c12	-5	-2	-1	1	72*	2	+	+
CCNC(=O)c1ccc(=O)n(Cc2ccc(Cl)cc2Cl)c1	-13	-6	2	2	1	-3	·	·
O=C(Cc1ccccc1)Nc1ccc2c(c1)C(=O)N(CC1CCCO1)C2=O (stereo unspecified)	2	0	-3	2	31*	1	149*	99*
Cc1noc(C)c1C(=O)N1CCC1(C)C(=O)NS(=O)(=O)c1ccccc1Cl (stereo unspecified)	·	·	-2	·	-2	8	·	·
Cc1ccc(-n2nc3c(=O)n(CC(=O)NC4CCCCC4)nc(C)c3c2C)cc1	0	3	-1	-1	1	4	·	·
CCc1cc(=O)oc2cc(OCC(=O)N3CCC[C@H]3C(=O)O)ccc12	-4	5	1	1	35*	15	+	+
CC1(C)Nc2ccccc2C(=O)N1NC(=O)c1ccccc1	3	-3	1	0	11	8	·	·
CC(=O)OC(C)(C)C1Cc2cc3ccc(=O)oc3cc2O1 (stereo unspecified)	-1	3	1	-3	104*	10	0	-2
C=CCn1c(-c2cc3c(s2)CCC(CC)C3)n[nH]c1=S (stereo unspecified)	-3	-3	-1	0	84*	-1	170*	137*
CCOc1ccc(NC(=O)c2ccc3c(c2)N(C)CCS3)cc1	·	·	-1	·	11	14	·	·
COc1ccc(-c2ccc3ccccc3n2)cc1	-3	1	0	-1	83*	26	180*	139*
CC(=C/c1ccco1)/C=N/NC(=O)Cc1cccn1C	2	2	0	11	-1	25	·	·
COc1ccc2nc(-c3ccccc3)cc(C(=O)OCC(=O)N3CC(C)OC(C)C3)c2c1 (stereo unspecified)	65	0	0	-30	110*	10	38*	30*

Screening results deposited in PubChem BioAssay by several laboratories.
